# Inconclusive results are not listed. The source made the active and inactive calls. How the source made its calls, unless noted: active means hit-call score of the fitted dose curve at least 0.9, where 1 is the maximum; inconclusive means response in the unintended direction; inactive means score below 0.9.
# What was measured:
# [1] = read-out: xenobiotic metabolism (CYP1A2), CYP1A2 (gene 1544); assay: CLD_CYP1A2_48hr: CellzDirect (CLD) Gene Expression Assay for xenobiotic metabolism (CYP1A2) at 48 hours (AID 2283703)
# Method in brief: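 Cytotoxicity was flagged yes/no from morphology, while CYP1A2 transcript induction was detected by qNPA chemiluminescence after a 48-hour exposure. Human primary hepatocyte cultures from separate donors received fresh dosing solutions daily over two days, with 0.2% DMSO as vehicle and baseline.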
# [2] = read-out: Glyceraldehyde-3-phosphate dehydrogenase (Homo sapiens) (UniProt P04406); assay: CLD_GAPDH_48hr: CellzDirect (CLD) Gene Expression Assay for Baseline Control (Glyceraldehyde 3-phosphate dehydrogenase) at 48 hours (AID 2283706);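 further: active means higher GAPDH mRNA than DMSO vehicle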
# Method in brief: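 GAPDH baseline-control readout: qNPA chemiluminescent mRNA quantitation in human liver primary cells 48 h after daily dosing on two consecutive days, vehicle 0.2% DMSO; gain of signal fitted against DMSO, cytotoxicity flagged by phase-contrast morphology.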
# [3] = read-out: glucuronosyltransferase (UGT1A1), UGT1A1 (gene 54658); assay: CLD_UGT1A1_48hr: CellzDirect (CLD) Gene Expression Assay for glucuronosyltransferase (UGT1A1) at 48 hours (AID 2283709);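 further: actives increase expression relative to DMSO so potency refers to induction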
# Method in brief: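 Quantitative nuclease protection assay (chemiluminescent) for UGT1A1 mRNA at 48 h in human hepatocyte cultures from two donors, redosed daily with fresh solutions. Induction fitted relative to 0.2% DMSO; phase-contrast morphology annotated cytotoxicity.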
# [4] = read-out: sulfotransferase (SULT2A), SULT2A1 (gene 6822); assay: CLD_SULT2A_48hr: CellzDirect (CLD) Gene Expression Assay for sulfotransferase (SULT2A) at 48 hours (AID 2283710);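 further: hits raise SULT2A1 transcript above the 0.2% DMSO vehicle baseline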
# Method in brief: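 SULT2A1 transcript measured by qNPA chemiluminescence in human primary hepatocyte cultures after 48 h, with fresh dosing solutions on two consecutive days; gain-of-signal fitting against 0.2% DMSO vehicle; cytotoxicity annotated from phase-contrast morphology.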
# [5] = STM_H9_OrnithineISnorm_perc: Stemina devTOX quickPredict H9 human embryonic stem cell (hESC)-based Assay for Ornithine (ORN) Metabolite Biomarker, Normalized (AID 2283712; active means hit-call score of the fitted dose curve at least 0.9, where 1 is the maximum; inactive means score below 0.9;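 further: ornithine released into spent medium during last day measured by mass spectrometry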)
# Method in brief: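 Ornithine in spent medium from the last 24 h of a 72 h exposure, deproteinised and quantified by UPLC-HRMS against an isotope-labelled internal standard, expressed relative to 0.1% DMSO. Pluripotent H9 cells; compound refreshed every 24 h.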
# [6] = CEETOX_H295R_MTT_cell_viability: Viability Assessment in the CeeTox HT-H295R MTT Assay (AID 2283718; active means hit-call score of the fitted dose curve at least 0.9, where 1 is the maximum; inactive means score below 0.9)
# Method in brief: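 Human H295R adrenal cells, prestimulated 48 h with 10 uM forskolin, were exposed 48 h to chemicals in 0.1% DMSO. Viability was measured in the same wells by MTT (0.5 mg/ml, 4 h, 37 C), absorbance 570/650 nm, as percent of controls.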
# [7] = Tanguay_ZF_120hpf_ActivityScore_legacy: (Legacy) Oregon State University Tanguay Lab 120 Hour Post-fertilization zebrafish Assay Score for Activity (AID 2283742);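 on AC50: dechorionated Tropical 5D wild-type zebrafish embryos held singly per well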
# Method in brief: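 Dechorionated 5D embryos, one per well, static exposure 6–120 hpf, 28C, sealed and dark; final DMSO 0.64% (vol/vol). Brightfield binary scoring of mortality plus 18 endpoints; gain-of-signal fit versus DMSO baseline.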
# [8] = ArunA_CellTiter_hNC: Viability Assessment in the ArunA Biomedical's Oris Neural Crest (hNC) Cell Migration Assay (AID 2283752)
# Method in brief: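 After a 72 h chemical exposure, viability of hNC cells is read with CellTiter Aqueous One and fitted as signal loss relative to DMSO. Cells were seeded at 60,000/well on Matrigel and cultured 16 h at 37 C beforehand.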
# [9] = ArunA_CellTiter_hNP: Viability Assessment in the ArunA Biomedical's Oris Neural Crest (hNC) Cell Migration Assay (AID 2283753)
# Method in brief: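 Viability read with CellTiter 96 Aqueous One after 72 h chemical exposure of human hNP1 neuroprogenitors, which were plated on Matrigel in LIF/bFGF medium 16 h beforehand. Endpoint fitted in positive direction relative to DMSO.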
# [10] = ArunA_Migration_hNC: ArunA Biomedical's Oris Neural Crest (hNC) Cell Migration Assay (AID 2283755)
# Method in brief: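 Calcein-AM fluorescence (ex494 nm/em 517 nm) in the stopper-defined detection zone quantifies migration of hNC cells after 72 h chemical exposure; 60,000 cells/well plated on Matrigel with LIF and bFGF, 16 h pre-incubation. DMSO baseline.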
# [11] = ArunA_NOG_NeuriteLength: ArunA Biomedical's Neurite Outgrowth (NOG) Assay for Neurite Length (AID 2283757)
# Method in brief: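 Total neurite length per neuron, from traced βIII-tubulin-labelled processes longer than 10 um on viable Hoechst-gated cells, was scored as decrease from DMSO. Cells were hESC (H9)-derived neurons given 48 h chemical exposure immediately after seeding.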
# [12] = read-out: alkyl and aryl transferase (GSTA2), GSTA2 (gene 2939); assay: CLD_GSTA2_48hr: CellzDirect (CLD) Gene Expression Assay for alkyl and aryl transferase (GSTA2) at 48 hours (AID 2283708);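 further: active means mRNA induction above DMSO vehicle baseline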
# Method in brief: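 GSTA2 mRNA quantified by qNPA chemiluminescence in human primary hepatocyte lysates after 48 h of daily fresh chemical dosing. Increases fitted against 0.2% DMSO vehicle baseline; cytotoxicity from morphology annotated yes/no.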
# [13] = read-out: HMG-CoA synthase (HMGCS2), HMGCS2 (gene 3158); assay: CLD_HMGCS2_48hr: CellzDirect (CLD) Gene Expression Assay for HMG-CoA synthase (HMGCS2) at 48 hours (AID 2283711)
# Method in brief: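 mRNA induction read by qNPA chemiluminescence, 48 h after dosing. Cultured primary human liver cells (two donor preparations) received fresh compound daily over two days against 0.2% DMSO vehicle; morphology-based cytotoxicity noted alongside.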
# [14] = read-out: Broad substrate specificity ATP-binding cassette transporter ABCG2 (Homo sapiens) (UniProt Q9UNQ0); assay: CLD_ABCG2_48hr: CellzDirect (CLD) Gene Expression Assay for ABC Transporter (ABCG2) at 48 hours (AID 2283704)
# Method in brief: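 ABCG2 transcript measured at 48 h by quantitative nuclease protection (chemiluminescent) and fitted for increase relative to 0.2% DMSO. Hepatocyte cultures from separate donors got fresh compound daily over two days; morphology annotated cytotoxicity.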
# [15] = target: Luciferin 4-monooxygenase (Photinus pyralis) (UniProt P08659); assay: CCTE_Simmons_QuantiLum_inhib_2: CCTE's Firefly Luciferase Inhibition Assay, Simmons Lab (AID 2283767)
# Luciferin 4-monooxygenase (Photinus pyralis), sequence (P08659 whole entry, looked up): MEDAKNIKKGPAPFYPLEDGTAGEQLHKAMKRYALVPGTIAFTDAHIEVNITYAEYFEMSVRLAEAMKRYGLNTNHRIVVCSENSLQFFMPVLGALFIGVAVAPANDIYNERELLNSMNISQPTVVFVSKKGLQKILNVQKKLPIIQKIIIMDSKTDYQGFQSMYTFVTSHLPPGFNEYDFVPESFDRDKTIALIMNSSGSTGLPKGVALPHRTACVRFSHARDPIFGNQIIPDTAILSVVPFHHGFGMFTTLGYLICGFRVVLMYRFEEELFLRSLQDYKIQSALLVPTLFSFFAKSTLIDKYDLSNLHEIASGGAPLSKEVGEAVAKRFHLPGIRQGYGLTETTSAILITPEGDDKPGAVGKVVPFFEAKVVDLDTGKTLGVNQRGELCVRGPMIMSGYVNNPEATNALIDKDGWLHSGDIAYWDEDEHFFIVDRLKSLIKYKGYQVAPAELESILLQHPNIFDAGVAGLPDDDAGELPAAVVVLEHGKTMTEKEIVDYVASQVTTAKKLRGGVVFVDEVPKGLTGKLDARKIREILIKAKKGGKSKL
# Method in brief: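 Eight test concentrations, 5 nM up to 87.5 uM final, preincubated 30min at 37C in the dark with purified luciferase (0.5% DMSO final). Detection reagent (150uM D-luciferin, 147uM dATP, 75uM CoA, pH 7.8) injected per well before kinetic luminescence read; three replicates.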
# [16] = read-out: xenobiotic metabolism (CYP1A1), CYP1A1 (gene 1543); assay: CLD_CYP1A1_48hr: CellzDirect (CLD) Gene Expression Assay for xenobiotic metabolism (CYP1A1) at 48 hours (AID 2283705)
# Method in brief: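 CYP1A1 transcript measured by quantitative nuclease protection (chemiluminescent) 48 h after two daily treatments of human hepatocyte cultures, versus 0.2% DMSO. Morphology-based cytotoxicity flags accompany data; two donor preparations used.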
# [17] = test system: Thyroperoxidase (TPO), gene 445522; assay: CCTE_Simmons_GUA_TPO: CCTE's Guaiacol Assay for Thyroperoxidase (TPO) Inhibition, Simmons Lab (AID 2283750)
# Method in brief: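 Porcine thyroid microsomes (25 ug) in 200mM potassium phosphate, preincubated 30 s at 37C with compound (8 concentrations, 5 nM–87.5 uM) and 35mM guaiacol; 1mM H2O2 starts reaction. Absorbance change at 450nm over first 80 s; loss of signal versus DMSO, three replicates.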
# Broad substrate specificity ATP-binding cassette transporter ABCG2 (Homo sapiens), sequence (Q9UNQ0 whole entry, looked up): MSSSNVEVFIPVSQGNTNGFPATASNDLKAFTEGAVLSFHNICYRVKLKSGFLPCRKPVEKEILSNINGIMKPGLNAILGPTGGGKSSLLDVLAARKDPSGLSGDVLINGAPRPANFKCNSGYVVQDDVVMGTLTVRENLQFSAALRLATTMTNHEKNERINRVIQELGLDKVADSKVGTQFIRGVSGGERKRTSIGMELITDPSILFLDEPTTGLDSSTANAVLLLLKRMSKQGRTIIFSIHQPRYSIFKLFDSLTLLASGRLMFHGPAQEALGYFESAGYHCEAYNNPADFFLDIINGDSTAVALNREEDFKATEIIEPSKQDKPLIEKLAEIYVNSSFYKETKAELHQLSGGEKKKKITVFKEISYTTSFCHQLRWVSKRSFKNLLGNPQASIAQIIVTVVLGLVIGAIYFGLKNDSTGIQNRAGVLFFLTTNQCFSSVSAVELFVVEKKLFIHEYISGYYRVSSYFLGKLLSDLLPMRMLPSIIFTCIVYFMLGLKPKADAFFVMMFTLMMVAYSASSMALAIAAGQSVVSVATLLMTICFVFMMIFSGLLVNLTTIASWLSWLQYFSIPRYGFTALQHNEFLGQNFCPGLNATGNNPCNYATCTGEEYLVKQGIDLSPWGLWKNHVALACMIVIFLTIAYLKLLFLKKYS
# Glyceraldehyde-3-phosphate dehydrogenase (Homo sapiens), sequence (P04406 whole entry, looked up): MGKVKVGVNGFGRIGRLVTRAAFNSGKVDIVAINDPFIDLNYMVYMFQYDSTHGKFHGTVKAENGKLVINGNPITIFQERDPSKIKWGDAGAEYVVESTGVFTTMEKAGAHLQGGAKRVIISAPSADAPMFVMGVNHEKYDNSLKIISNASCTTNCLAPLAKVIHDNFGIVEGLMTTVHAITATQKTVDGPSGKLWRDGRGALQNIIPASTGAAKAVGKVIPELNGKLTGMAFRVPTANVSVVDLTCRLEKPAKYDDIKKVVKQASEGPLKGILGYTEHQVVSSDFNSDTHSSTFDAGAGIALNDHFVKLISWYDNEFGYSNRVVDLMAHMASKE
smiles,measurement,setting,value
COCc1cnc(C2=NC(C)(C(C)C)C(=O)N2)c(C(=O)O)c1 (stereo not given),outcome,[1],inactive
same,outcome,[2],inactive
same,outcome,[3],inactive
same,outcome,[4],inactive
same,outcome,[5],inactive
same,outcome,[6],inactive
same,outcome,[7],inactive
same,outcome,[8],inactive
same,outcome,[9],inactive
same,outcome,[10],inactive
same,outcome,[11],inactive
CC(C)N1C(=O)c2ccccc2NS1(=O)=O,outcome,[1],inactive
same,outcome,[2],inactive
same,outcome,[12],inactive
same,outcome,[3],inactive
same,outcome,[13],inactive
same,outcome,[7],inactive
O=C1C2CC=CCC2C(=O)N1SC(Cl)(Cl)Cl (stereo not given),outcome,[14],inactive
same,outcome,[12],inactive
same,outcome,[5],inactive
same,outcome,[6],inactive
same,AC50,[7],43.5 µM (active)
CCOP(=S)(OCC)Oc1nc(Cl)n(C(C)C)n1,AC50,[1],5.78 µM (active)
same,outcome,[12],inactive
same,AC50,[3],1.9 µM (active)
same,outcome,[5],inactive
same,outcome,[6],inactive
same,outcome,[7],inactive
same,outcome,[15],inactive
Cn1c(-c2ccccc2)cc(-c2ccccc2)[n+]1C,outcome,[14],inactive
same,AC50,[12],2.83 µM (active)
same,AC50,[5],25.3 µM (active)
same,outcome,[7],inactive
Nc1c(Cl)c(Cl)nc(C(=O)O)c1Cl,AC50,[1],5.16 µM (active)
same,outcome,[3],inactive
same,outcome,[7],inactive
O=C(O)c1c(Cl)ccc2cc(Cl)cnc12,outcome,[1],inactive
same,outcome,[2],inactive
same,outcome,[12],inactive
same,outcome,[4],inactive
same,outcome,[13],inactive
same,outcome,[7],inactive
CC(C)NC(=O)N1CC(=O)N(c2cc(Cl)cc(Cl)c2)C1=O,AC50,[1],4.68 µM (active)
same,outcome,[3],inactive
same,outcome,[6],inactive
same,outcome,[7],inactive
CCN(CC)c1nc(C)cc(OP(=S)(OC)OC)n1,AC50,[1],7.6 µM (active)
same,AC50,[16],9.28 µM (active)
same,outcome,[3],inactive
same,outcome,[4],inactive
same,outcome,[6],inactive
same,outcome,[7],inactive
same,outcome,[15],inactive
Cc1cnc(C2=NC(C)(C(C)C)C(=O)N2)c(C(=O)O)c1 (stereo not given),outcome,[1],inactive
same,outcome,[16],inactive
same,outcome,[2],inactive
same,outcome,[7],inactive
same,outcome,[15],inactive
CC1(C)CON(Cc2ccccc2Cl)C1=O,outcome,[1],inactive
same,outcome,[2],inactive
same,outcome,[3],inactive
same,outcome,[5],inactive
same,outcome,[6],inactive
same,outcome,[7],inactive
C=CCOC(=O)C(C)(C)OC(=O)c1cc(-n2c(=O)cc(C(F)(F)F)n(C)c2=O)ccc1Cl,outcome,[14],inactive
same,outcome,[16],inactive
same,outcome,[2],inactive
same,outcome,[12],inactive
same,outcome,[3],inactive
same,outcome,[7],inactive
CCCCOCN(C(=O)CCl)c1c(CC)cccc1CC,AC50,[1],9.38 µM (active)
same,AC50,[16],11.5 µM (active)
same,AC50,[12],20 µM (active)
same,outcome,[3],inactive
same,outcome,[4],inactive
same,outcome,[7],inactive
CCNP(=S)(OC)O/C(C)=C/C(=O)OC(C)C (stereo not given),AC50,[1],1.99 µM (active)
same,AC50,[3],1.04 µM (active)
same,AC50,[5],50 µM (active)
same,outcome,[6],inactive
same,outcome,[7],inactive
same,outcome,[15],inactive
CN=C=S,outcome,[14],inactive
same,outcome,[2],inactive
same,outcome,[12],inactive
same,outcome,[3],inactive
same,outcome,[7],inactive
CCOP(=O)(OCC)Oc1nc(Cl)c(Cl)cc1Cl,AC50,[1],4.58 µM (active)
same,outcome,[2],inactive
same,outcome,[12],inactive
same,outcome,[3],inactive
same,outcome,[13],inactive
same,AC50,[7],1.15 µM (active)
same,outcome,[15],inactive
CCOc1nc(F)cc2nc(S(=O)(=O)Nc3c(Cl)cccc3Cl)nn12,outcome,[1],inactive
same,outcome,[3],inactive
same,outcome,[13],inactive
same,AC50,[5],0.007 µM (active)
same,outcome,[7],inactive
same,AC50,[17],55 µM (active)
same,outcome,[15],inactive
CC1(C)C(C=C(Cl)Cl)C1C(=O)OC(C#N)c1cccc(Oc2ccccc2)c1 (stereo not given),AC50,[1],14.6 µM (active)
same,outcome,[16],inactive
same,AC50,[3],6.03 µM (active)
same,outcome,[5],inactive
same,outcome,[6],inactive
same,AC50,[7],1.14 µM (active)
CNC(=O)Oc1cccc2ccccc12,AC50,[1],3.23 µM (active)
same,AC50,[16],3.57 µM (active)
same,outcome,[12],inactive
same,outcome,[3],inactive
same,outcome,[5],inactive
same,outcome,[6],inactive
same,outcome,[7],inactive
CCOC(=O)C(C)OC(=O)c1cc(Oc2ccc(C(F)(F)F)cc2Cl)ccc1[N+](=O)[O-] (stereo not given),AC50,[1],20 µM (active)
same,AC50,[16],20 µM (active)
same,AC50,[3],7 µM (active)
same,AC50,[13],0.241 µM (active)
same,outcome,[6],inactive
same,outcome,[7],inactive

# Source: PubChem BioAssay (EPA / NIEHS)
